From PubChem
Hits are enriched below; roughly 11% of the tested compounds scored in any of these assays.
NIH3T3 tox: NIH 3T3 cell cytotoxicity; NIH 3T3 viability, CellTiter-Glo ATP luminescence, 48-72 h; Potency, µM (highest dose often 96.7 µM), hits mostly inhibitors; 94,000 tested, 4.3% active; AID 1345082; also: nearly all actives have a fitted effect of over 55% in size
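Viability of NIH 3T3 cells after 48 or 72 hr compound treatment at 37 °C was assessed by CellTiter-Glo, with luminescence imaged following a 10 min room-temperature step.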
Luciferase inh: blocks purified firefly luciferase enzyme activity. P08659. purified P. pyralis luciferase, luminescence, biochemical. Potency, µM (series often up to 115 µM), hits mostly inhibitors. 76,000 tested, 2.5% active. AID 1347043; also: nearly all actives have a fitted effect of over 65% in size
Target sequence (P08659 whole entry, looked up): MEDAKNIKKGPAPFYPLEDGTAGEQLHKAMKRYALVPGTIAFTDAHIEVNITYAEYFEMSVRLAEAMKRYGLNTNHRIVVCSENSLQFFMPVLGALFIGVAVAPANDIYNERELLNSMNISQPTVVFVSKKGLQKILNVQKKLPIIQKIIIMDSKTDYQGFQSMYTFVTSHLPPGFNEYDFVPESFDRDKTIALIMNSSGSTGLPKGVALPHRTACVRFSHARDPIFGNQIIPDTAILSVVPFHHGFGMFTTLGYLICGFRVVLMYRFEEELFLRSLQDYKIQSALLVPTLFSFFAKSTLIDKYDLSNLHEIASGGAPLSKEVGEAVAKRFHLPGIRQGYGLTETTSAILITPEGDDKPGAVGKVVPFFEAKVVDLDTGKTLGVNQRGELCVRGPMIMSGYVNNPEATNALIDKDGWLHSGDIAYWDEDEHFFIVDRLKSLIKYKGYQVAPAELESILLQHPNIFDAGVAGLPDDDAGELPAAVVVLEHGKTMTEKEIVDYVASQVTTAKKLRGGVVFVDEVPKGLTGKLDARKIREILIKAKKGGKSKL
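Cell-free enzyme assay, 10nM P. pyralis luciferase, luciferin and ATP each at 10uM. Inhibition profiled over a 6-point titration, read as luminescence.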
NPR1 antag: human Npr1 receptor antagonism; AID 1347048; P16066; Potency, µM (top dose mostly 46.3 µM), usual class: inhibitors; 76,000 tested, 1.6% active; HEK293 hNpr1 GloSensor cGMP, ANP-stimulated luminescence; calls by dose curve; also: nearly all actives have a fitted effect of over 60% in size
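Compound pre-incubated 30 min at room temperature on GloSensor-loaded HEK293 cells stably carrying hNpr1 and the pGS-40F cGMP biosensor. Stimulation uses hNppA at 0.1 nM final; luminescence is taken at baseline and 20 min post-agonist.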
HEK293 tox: kills HEK 293 cells; HEK 293 viability, ATP luminescence (CellTiter-Glo), 48-72 h; AID 1345083; 94,000 tested, 6.6% active; Potency, µM (titrated, usually from 115 µM), usual class: inhibitors; also: nearly all actives have a fitted effect of over 60% in size
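Cytotoxicity was scored by loss of ATP-coupled luminescence (CellTiter-Glo) in HEK 293 cells. Compound treatment ran 48 or 72 hr at 37 degree Celsius, 5% CO2, 95% humidity.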
Numbers stand for hits; – = inactive; ? = inconclusive; · = no result shown; ! = a repeat was not active. Unless noted, calls follow the shape of the dose curve; as a rule, active = well fitted curve in the direction sought with a large enough effect; inconclusive = small, poorly fitted or top-dose-only effect, or another doubt; inactive = no such curve, though single readings can be large; an effect the other way counts as inactive or inconclusive.

SMILES	NIH3T3 tox	Luciferase inh	NPR1 antag	HEK293 tox
Oc1ccccc1CN1CCNc2cc(Nc3cccnc3)ncc2C1	?	?	–	63.1µM
CC1=C[C@@H](CN2CCN(CCO)CC2)[C@H](C(C)C)C[C@H]1Cc1nnc(-c2ccncc2)o1	?	–	–	45µM
Cc1ccc(-c2cn3c(n2)N(C(=O)c2cnn4cccnc24)CCC3)cc1	–	–	–	79µM
CN(C)CCNC(=O)c1nc2nc(-c3ccccc3)c(-c3ccc(Cl)cc3)cc2n1C	25µM	–	–	40µM
CNC(=O)c1cc(C2CC2)nc2onc(C3CCN(C(=O)NC(C)C)C3)c12 (stereo unspecified)	–	·	·	–
Cc1ccc(-c2noc([C@@H]3C[C@@H](O)CN3Cc3ccc(C(=O)O)cc3)n2)cc1F	–	50µM	–	–
FC(F)(F)c1ccc(CN2CCNc3cc(Nc4cccnc4)ncc3C2)cc1	?	–	?	31.6µM
O=C(O)COc1ccc(-c2nccc3c2C(=O)N(Cc2c[nH]c4ccccc24)CC(CNC(=O)c2cccc(Cl)c2)O3)cc1 (stereo unspecified)	32µM	–	–	–
CCc1ccc(NC(=O)c2ccc3c(c2)N(C)C2CCCCCN2C3=O)cc1 (stereo unspecified)	–	?	–	?
COc1cc(NC(=O)c2ccc3c(c2)N(C)C2CCCCCN2C3=O)cc(OC)c1 (stereo unspecified)	?	?	–	?
COCCC(=O)N[C@@H]1CN(Cc2ccccc2)C[C@H]1CN(C)C	–	–	–	–
COCCNC(=O)C1CC(=O)N(C2CN(Cc3cccc(F)c3)C2)C1 (stereo unspecified)	–	·	·	–
Cc1cc(Cl)ccc1NC(=O)CCn1ccn2nc3c(c2c1=O)CCCC3	?	–	–	?
Cn1c(=O)n([C@H]2CCN(C(=O)c3ccco3)C2)c2ncccc21	–	·	·	–
CC1(COc2cccnc2)COc2ccc(C(=O)NCCOc3ccccc3)cc2N1 (stereo unspecified)	?	?	8.9µM	?
N#CC1CCN(C(=O)C2CCCN2Cc2ccc(-c3cncnc3)cc2)CC1 (stereo unspecified)	–	·	·	–
COc1ccc(NC(=O)N2C[C@@H](F)C[C@H]2C(=O)N2CCCCC2)cc1F	–	–	–	–
Cc1ccc(C(=O)N2CCN(C(=O)c3nnn4c3COC(c3ccccc3)C4)CC2)c(C)c1 (stereo unspecified)	?	–	?	?
CCN(C(=O)CCC(=O)N1CCC(C)(c2noc(-c3ccccn3)n2)CC1)c1ccccc1	–	–	–	?
O=C(NC1CC1)C1CCCN1c1nccc(Nc2ccccc2F)n1 (stereo unspecified)	–	·	·	–
Fc1ccccc1CC1CCN(CC2[C@H]3CNC[C@@H]23)CC1 (stereo partly specified)	35µM	–	–	?
COCCN1C[C@@H]2[C@H](c3ccccc31)[C@@H](CO)[C@@H](c1ccccc1)N2C(=O)COC(C)=O	?	·	·	–
O=C(C1CCCN(Cc2cccc(-c3ccc(F)cc3F)c2)C1)N1CCN(c2ncccn2)CC1 (stereo unspecified)	?	·	·	40µM
O=C(c1ccc(Cl)nc1)N1CCC2(C1)C(=O)N(CCc1ccccc1)c1ccccc12 (stereo unspecified)	?	–	–	?
Cc1noc2c(Nc3ccc(C(N)=O)cc3)cc(-c3cccnc3)nc12	20µM	–	–	–
SMILES	NIH3T3 tox	Luciferase inh	NPR1 antag	HEK293 tox
CN1CCc2c([nH]c3ccccc23)C12CCN(C(=O)c1ccsc1)CC2	?	–	–	40µM
Cc1cccc2c1O[C@H]1[C@H](CO)CN([S+](=O)([O-])Cc3ccccc3)[C@@H]21	?	·	·	79.4µM
FC(F)(F)c1ccc(CN2CCC3(CC(c4cccnc4)=NO3)C2)cc1 (stereo unspecified)	–	·	·	?
Cn1cc(CC(=O)N2CCCc3ncc(C(=O)NCc4cccc(F)c4)cc32)c2ccccc21	?	–	–	?
COC[C@@H]1[C@H](C(=O)NCc2ccccc2C)CCC(=O)N1C	–	·	·	–
CN(C)c1ccc2ncc(Nc3ccccc3)n2n1	?	?	–	112µM
Cc1ccc(-n2cc(CN3CCn4nc(C(O)c5nccn5C)cc4C3)cn2)cc1 (stereo unspecified)	–	?	–	–
Cc1ccc(C2=NC3(CCN(C(=O)c4ccoc4)CC3)ON2)cc1	–	32µM	–	–
Cc1noc(-c2cccc(F)c2)c1C(=O)NCc1cccc2ccccc12	–	–	–	?
O=C1NCCCCCN(Cc2cn[nH]c2-c2cccs2)[C@H]2CCC[C@@H]12	–	–	–	–
O=C(Cc1cccc(Cl)c1)NC1CCN(Cc2ccc(-c3ccsc3)cc2)C1 (stereo unspecified)	8.9µM	·	·	?
Cc1ccc(S(=O)(=O)N2c3ccccc3CC2c2nnc(C3CCOCC3)o2)cc1F (stereo unspecified)	?	–	–	25µM
O[C@@H]1C[C@@H](c2nc(-c3ccc(C(F)(F)F)cc3)no2)N(Cc2cccc(OC(F)(F)F)c2)C1	?	35.5µM	–	79.4µM
Cc1ccc([S+](=O)([O-])NC2CCN(Cc3cccc(-c4cccs4)c3)CC2)cc1	11µM	·	·	?
CC1=C[C@@H](CNC(=O)CN(C)C)[C@H](C(C)C)C[C@H]1Cc1nc2ccccc2[nH]1	100µM	–	–	?
COc1ccc(CN[C@@H]2C=C[C@@H](c3c(C)nn(-c4ccccc4)c3C)C2)cc1	50.1µM	?	–	28.2µM
O=C(Cc1ccsc1)Nc1cnc(-c2ccccc2)nc1	?	5µM	?	?
O=C(NCc1cccs1)c1cc(-c2cccs2)c2cccn2n1	?	·	·	50.1µM
CNC(=O)c1cc(C)nc2onc(C3CCN(C(=O)c4ccc(OC)cc4)C3)c12 (stereo unspecified)	–	·	·	–
CCc1ccc(NC(=O)c2ccc3c(c2)N(CC)C2CCCCCN2C3=O)cc1 (stereo unspecified)	28µM	?	–	18µM
CC(C)C(=O)NCCNC(=O)c1ccc(-c2cccc(C(F)(F)F)c2)cc1	–	·	·	?
O=C(Nc1ncc(-c2ccccc2)c2c1OCC2)C1CCOCC1	?	–	–	?
CC(C)C[C@@H]1N[C@H](C(=O)NCc2ccc(C#N)cc2)Cc2c[nH]c3cccc1c23	25µM	–	–	56µM
CCNc1nccc(N2CCC(CC(=O)NCc3ccccc3F)CC2)n1	?	–	–	40µM
CCN(CC)C(=O)c1cc2c(s1)CCC(C(=O)O)C2 (stereo unspecified)	–	–	–	–
COC(=O)[C@@H]1Cc2c([nH]c3ccccc23)[C@H]2C[C@@H](NCCO)C[C@@H](c3ccc(F)cc3)N21	28µM	–	–	28µM
Cc1ccccc1CN1Cc2nc(-c3cnn(Cc4ccccc4)c3)ccc2OCC1=O	22µM	–	?	35µM
